The campaign covered roughly 65,000 compounds. About 2,100 (3.2%) showed an effect of 50% or more. The median lay at about -52%. Shown is part of a subset that was picked to be rich in strong results.
Tested on: Plasmodium falciparum
Experiment: Screen against P. falciparum Asexual Blood Stage (ABS), at 5uM
Assay type: functional, Dd2
Conditions: tested at 5 uM

SMILES	INHIBITION [%]
CCOCCC(=O)Nc1ccnn1-c1ccc(Cl)cc1	-23.8
Cc1cc(C)cc(N2CCN(C(=O)CCN3C[C@H]4CC[C@@H]3C4)CC2=O)c1	62.1
COc1ccc2nnc(CCCC(=O)NCc3ccccc3OC)n2n1	-64.6
COc1c(F)cc(-c2cn(CCn3c(C)cc(C)nc3=O)nn2)cc1Cl	59.7
Cc1cccc(C)c1OCC(C)Nc1nc(N)nc2c1CCNC2 (configuration not stated)	67
O=C(O)c1cc(-c2ccncc2F)cc(S(=O)(=O)N2CCCCCC2)c1	-154
O=C(c1cscn1)N1CCCC2(CCN2Cc2cccc(F)c2)C1 (configuration not stated)	26.8
CCc1cc(=O)n(CC(=O)N2CCC(C)CC2)c(-c2ccccc2)n1	-53.5
CS(=O)(=O)N1CCN(C(=O)C2CSCCC(=O)N2)CC1 (configuration not stated)	-38.6
O=C(c1cccnc1SCc1ccccc1)N1CCOCC1	-36.4
Cc1cccc(CNc2cc(C3CCCNC3)ccn2)n1 (configuration not stated)	-46.7
Cc1cc(NCc2cc3n(n2)CCCN(C(=O)C2CCC2)C3)nc(N)n1	-79.3
Cc1nc(CNC(=O)Nc2ccc(N(C)C)nc2)sc1C	-121
c1ccc(-c2cc(CNCCN3CCOCC3)c3nnnn3c2)cc1	-57.2
N#Cc1cccc(CNCCC(=O)N2CCc3sccc3C2)c1	21.5
N#Cc1cn(C2CC2)c(=O)n(CC(O)c2ccccc2F)c1=O (configuration not stated)	-128
OC(CNC1CCOCC1)c1ccc(Cl)c(F)c1 (configuration not stated)	50.9
CCCC(NC(=O)c1ccc(OC)cc1C)c1nnn[nH]1 (configuration not stated)	-54.4
O=C(COC[C@]12COC[C@H]1CN(C1CCC1)C2)N1CCCC1	-115
COC1CCCN(Cc2cc(O)c3cc(C)cc(C)c3n2)C1 (configuration not stated)	-88.5
O=C(Cc1cccs1)Nc1cnn(C2CCOCC2)c1	-142
COc1cc(CNCC2CNc3ccnn3C2)ccn1 (configuration not stated)	-129
Cc1ccc(N2CC[C@@H]3[C@@H]2CCN3C(=O)Cc2ccsc2)nn1	-93.9
COc1ccc(CN(C)C(=O)Cc2c(C)nn(C)c2C)cc1F	-154
Cc1nc(COC[C@H]2CCC[C@@]23CN(C(C)C)CCO3)cs1	51.9
Cc1cnc(CCN(C)C(=O)c2ccc(O)nc2C)s1	-151

SMILES	INHIBITION [%]
CC1CCN(CC2(O)CCCN(Cc3cccc(F)c3F)C2=O)CC1 (configuration not stated)	-71.6
CN(C)Cc1cccc(-c2cccnc2C(=O)NCc2cn(C)cn2)c1	-167
CNC(=O)C1CCN(C(=O)CCn2cccn2)CC1	-104
COCC(=O)Nc1ccc(-c2noc([C@@H]3CCCN3)n2)cn1	52.6
CCC(C)Oc1ccc(CNCCNC(C)=O)cc1Cl (configuration not stated)	-29.5
c1cnc(N2CC3(CCN(C4CCOC4)CC3)c3ccccc32)nc1 (configuration not stated)	-101
OC1(CNCc2csc(-c3ncccn3)n2)CCCNC1 (configuration not stated)	-26.6
Cn1ccnc1CN1CCCC1CCc1ccccc1 (configuration not stated)	37.6
COc1ccnc(N(C)Cc2csc(C)n2)n1	-49.6
COc1ccccc1Cc1nnc(SCCS(C)(=O)=O)o1	-75.9
O=C(c1cccn1-c1ccc2c(c1)OCCO2)N1CCCC1	9.62
Cc1ccc(CN2CCn3cc(CN4CCN(C)CC4)nc3C2)cc1	-112
O=C1CC2(CCCNC2)C(=O)N1Cc1ccc(F)cc1 (configuration not stated)	-26
COc1c(CNC2CCCOc3ccccc32)c(C)nn1C (configuration not stated)	-42.2
c1cnn(CC2CCCN2Cc2cn3ccsc3n2)c1 (configuration not stated)	64.9
CN(C)CCN(Cc1ccc(Cl)cc1)C(=O)c1ccncc1	53.1
Fc1ccccc1CC1CCN(Cc2cscn2)CC1	45
COc1ccc(C[C@H]2CN(C3CCOCC3)CC[C@@H]2OCC2CC2)cc1	60.9
COc1ccc(CNCC2CNc3cc(C)nn3C2)cn1 (configuration not stated)	-171
Cc1ccc(CN2CC[C@@H]3[C@@H](CO[C@H]3CN3CCN(C)CC3)C2)cc1	-1.6
COCCN1CC[C@@H]2OC[C@H](C(=O)N(C)Cc3ccccn3)C[C@@H]2C1	11.1
CCc1cnc(N2CCC3(CCN(Cc4cccc(C)c4)C3=O)C2)nc1 (configuration not stated)	44.1
Cc1cnn(C2CN(Cc3nnc(Cc4ccccc4)o3)C2)c1	51.8
CN(Cc1ccc(N(C)C)cc1)C(=O)c1cc2c([nH]c1=O)CCCC2=O	50.8
O=C(C1=COCCO1)N1CC(Oc2nc3c(C(F)(F)F)cccc3s2)C1	-41.7
CCCN1CCc2c(C(=O)N(C)Cc3ccccn3)nn(C)c2C1	-23.7

— ChEMBL document CHEMBL4513216, “Probing the Open Global Health Chemical Diversity Library for Multistage-Active Starting Points for Next-Generation Antimalarials” (ACS Infect Dis, 2020)
